Measurements as given in PubChem BioAssay AID1159580 (chemical genetic matrix, 2015).
Where “and” joins values, the source holds several entries; their conditions need not be identical. Equal entries are not always repeated. Among all 5,500 compounds or so, about 2,000 (36%) were called active. Another 18% or so got no clear call; they are omitted. Cut-off read from the data, not from the text of the source: active = normalized growth mostly below about 0.91 (no sharp cut-off); inconclusive = no clear call, values can overlap the other calls; inactive = mostly above about 0.92. Some of the results follow.

Test: chemical genetic growth profiling, strain panel (AID 1159580);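 note: tested at 20 µM; growth read once vehicle control cultures reached saturation at 30 °C; 1 = growth at the plate median or of vehicle wells; lower values mean less growth of the strain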
Settings: S. cerevisiae deletion strains, growth OD

Measured: normalized growth

CCCCNC(=O)NS(=O)(=O)c1ccc(C)cc1
inactive: locus YAL013W, strain DEP1, stronger effect = lower value 0.995 | locus YAL021C, strain ccr4, stronger effect = lower value 1.02 | locus YAL026C, strain drs2, stronger effect = lower value 1.01 | locus YAL030W, strain snc1, stronger effect = lower value 1.02 | locus YAL040C, strain CLN3, stronger effect = lower value 0.997 | locus YBL061C, strain skt5, stronger effect = lower value 1.01 | locus YBR009C, strain hhf1, stronger effect = lower value 0.973 | locus YBR021W, strain FUR4, stronger effect = lower value 1.01 | locus YBR023C, strain chs3, stronger effect = lower value 1.02 | locus YBR171W, strain sec66, stronger effect = lower value 1.01 | locus YBR229C, strain ROT2, stronger effect = lower value 0.993 | locus YBR231C, strain swc5, stronger effect = lower value 1.01 | locus YBR279W, strain paf1, stronger effect = lower value 0.995 | locus YCL011C, strain gbp2, stronger effect = lower value 1 | locus YCL016C, strain dcc1, stronger effect = lower value 0.993 | locus YCL029C, strain bik1, stronger effect = lower value 0.979 | locus YCL061C, strain MRC1 (second series), stronger effect = lower value 1 | locus YCL061C, strain MRC1, stronger effect = lower value 1.01 | locus YCL069W, strain vba3, stronger effect = lower value 1.02 | locus YCR088W, strain abp1, stronger effect = lower value 1.02 | locus YDL005C, strain med2, stronger effect = lower value 1.01 | locus YDL035C, strain GPR1, stronger effect = lower value 0.989 | locus YDL040C, strain nat1, stronger effect = lower value 1.01 | locus YDL074C, strain BRE1, stronger effect = lower value 1.02 | locus YDL101C, strain DUN1, stronger effect = lower value 1.01 | locus YDL134C, strain PPH21, stronger effect = lower value 1 | locus YDL185W, strain tfp1, stronger effect = lower value 0.953 | locus YDL192W, strain arf1, stronger effect = lower value 0.97 | locus YDR001C, strain nth1, stronger effect = lower value 1.02 | locus YDR069C, strain doa4, stronger effect = lower value 1.02 | locus YDR101C, strain arx1, stronger effect = lower value 0.994 | locus YDR137W, strain rgp1, stronger effect = lower value 0.978 | locus YDR159W, strain sac3, stronger effect = lower value 0.93 | locus YDR162C, strain NBP2, stronger effect = lower value 0.974 | locus YDR195W, strain ref2 1.01 | locus YDR297W, strain sur2, stronger effect = lower value 1.01 | locus YDR318W, strain mcm21, stronger effect = lower value 0.978 | locus YDR334W, strain swr1, stronger effect = lower value 1.01 | locus YDR335W, strain msn5, stronger effect = lower value 1.01 | locus YDR363W, strain ESC2, stronger effect = lower value 1.01 | locus YDR388W, stronger effect = lower value 0.974 | locus YDR392W, strain spt3, stronger effect = lower value 0.927 | locus YDR502C, strain sam2, stronger effect = lower value 0.985 | locus YEL003W, strain gim4, stronger effect = lower value 1.02 | locus YEL037C, strain rad23, stronger effect = lower value 1.01 | locus YEL061C, strain CIN8 (second series), stronger effect = lower value 1.01 | locus YEL061C, strain CIN8, stronger effect = lower value 0.99 | locus YER002W, strain NOP16, stronger effect = lower value 1 | locus YER015W, strain faa2, stronger effect = lower value 1.01 | locus YER016W, strain bim1, stronger effect = lower value 0.988 | locus YER110C, stronger effect = lower value 0.982 | locus YER111C, strain swi4, stronger effect = lower value 1.02 | locus YER155C, strain BEM2 (second series), stronger effect = lower value 1.04 | locus YER155C, strain BEM2, stronger effect = lower value 0.985 | locus YER167W, strain BCK2, stronger effect = lower value 0.994 | locus YFR010W, strain ubp6, stronger effect = lower value 1.02 | locus YGL078C, strain dbp3, stronger effect = lower value 0.989 | locus YGL086W, strain mad1, stronger effect = lower value 1 | locus YGL167C, strain pmr1, stronger effect = lower value 1.01 | locus YGL173C, strain kem1, stronger effect = lower value 1.03 | locus YGL227W, strain vid30, stronger effect = lower value 1.01 | locus YGL240W, strain doc1, stronger effect = lower value 1.01 | locus YGL248W, strain PDE1, stronger effect = lower value 1 | locus YGL253W, strain hxk2, stronger effect = lower value 1 | locus YGR078C, strain PAC10, stronger effect = lower value 1.01 | locus YGR135W, strain pre9, stronger effect = lower value 0.986 | locus YGR252W, strain gcn5, stronger effect = lower value 1.21 | locus YHR013C, strain ard1, stronger effect = lower value 0.992 | locus YHR027C, strain rpn1, stronger effect = lower value 1 | locus YHR030C, strain SLT2, stronger effect = lower value 0.99 and 0.938 | locus YHR079C, strain IRE1 (second series), stronger effect = lower value 0.98 | locus YHR079C, strain IRE1, stronger effect = lower value 0.964 | locus YHR094C, strain hxt1, stronger effect = lower value 0.979 | locus YHR129C, strain ARP1, stronger effect = lower value 0.996 | locus YHR142W, strain chs7, stronger effect = lower value 1.02 | locus YHR200W, strain rpn10, stronger effect = lower value 0.985 | locus YIL066C, strain RNR3, stronger effect = lower value 0.988 | locus YIL073C, strain SPO22, stronger effect = lower value 0.831 | locus YIL125W, strain kgd1, stronger effect = lower value 0.962 | locus YIR030C, strain dcg1, stronger effect = lower value 0.982 | locus YJL092W, strain hpr5, stronger effect = lower value 1.01 | locus YJL095W, strain BCK1 (second series), stronger effect = lower value 1.02 | locus YJL095W, strain BCK1, stronger effect = lower value 1.01 and 0.954 | locus YJL115W, strain asf1, stronger effect = lower value 1 | locus YJL129C, strain trk1, stronger effect = lower value 1.01 | locus YJL134W, strain LCB3, stronger effect = lower value 0.99 | locus YJL154C, strain vps35, stronger effect = lower value 1.01 | locus YJL164C, strain tpk1, stronger effect = lower value 1 | locus YJL166W, strain qcr8, stronger effect = lower value 1.02 | locus YJL168C, strain set2, stronger effect = lower value 0.981 | locus YJL187C, strain SWE1 (second series), stronger effect = lower value 0.982 | locus YJL187C, strain SWE1, stronger effect = lower value 1.02 | locus YJR043C, strain POL32, stronger effect = lower value 1.02 | locus YJR066W, strain TOR1, stronger effect = lower value 0.92
